Hit rate of the full screen: of about 2,400 compounds, about 180 (7.5%) were called active. The full list was thinned out, with actives kept by preference. A number with no mark means an inactive call.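 How the source made its calls: active means readout below zero, meaning a drop past 3 SD under the dofetilide-free negative control mean; inactive means the rest.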
Target: Potassium voltage-gated channel subfamily KQT member 2 (Rattus norvegicus) (UniProt O88943)
Experiment: KCNQ2 blockade in CHO cells – cell-based, FluxOR thallium flux, counter-screen for hERG block protector project, confirmation (AID 1946)
Conditions: FluxOR thallium flux fluorescence, at 10 µM, stronger effect = lower value, zero marks the 3-SD hit cutoff

Potassium voltage-gated channel subfamily KQT member 2 (Rattus norvegicus), sequence (O88943 whole entry, looked up): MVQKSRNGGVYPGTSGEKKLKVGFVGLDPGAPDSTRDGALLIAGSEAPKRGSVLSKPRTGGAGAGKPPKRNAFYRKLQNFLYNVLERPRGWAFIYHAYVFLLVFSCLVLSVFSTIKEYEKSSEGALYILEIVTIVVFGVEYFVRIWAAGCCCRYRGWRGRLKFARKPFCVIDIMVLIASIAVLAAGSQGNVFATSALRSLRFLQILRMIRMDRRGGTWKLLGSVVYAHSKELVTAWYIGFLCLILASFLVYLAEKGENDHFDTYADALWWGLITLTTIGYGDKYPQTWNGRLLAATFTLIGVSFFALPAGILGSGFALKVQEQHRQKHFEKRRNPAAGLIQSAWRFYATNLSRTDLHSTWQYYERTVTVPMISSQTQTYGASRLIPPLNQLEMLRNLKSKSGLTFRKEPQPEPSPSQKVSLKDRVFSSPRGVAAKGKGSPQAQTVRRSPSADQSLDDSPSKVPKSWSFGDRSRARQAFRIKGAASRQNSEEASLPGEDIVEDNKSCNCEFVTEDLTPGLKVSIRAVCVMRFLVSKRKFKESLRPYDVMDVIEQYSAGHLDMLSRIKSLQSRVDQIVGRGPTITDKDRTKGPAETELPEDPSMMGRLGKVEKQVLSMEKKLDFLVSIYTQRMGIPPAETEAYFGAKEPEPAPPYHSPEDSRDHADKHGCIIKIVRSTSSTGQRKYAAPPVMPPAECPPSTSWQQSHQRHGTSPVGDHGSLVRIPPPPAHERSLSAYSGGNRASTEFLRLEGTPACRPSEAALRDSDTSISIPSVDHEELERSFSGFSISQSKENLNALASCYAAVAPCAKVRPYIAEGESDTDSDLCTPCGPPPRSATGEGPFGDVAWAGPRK

Structure (SMILES) | activity change vs negative control
Cc1cccc2nc(-c3cccnc3)c(NCCC(C)C)n12 | -23.5% (active)
CCc1cc2c(=O)n(CCC(C)C)c(=S)[nH]c2s1 | 83.4%
CC1CCN(C(=S)NC(=O)c2cccs2)CC1 | 23.7%
S=c1nc(-c2ccc(Br)cc2)[nH]c2ccccc12 | 122%
Cc1cc(F)c(F)c(C(=O)N2CCOCC2)c1 | 7.3%
O=C(NNC(=S)NC(=O)c1sc2ccccc2c1Cl)c1ccc(Cl)cc1 | 32.9%
COc1cccc(-n2nc(C(=O)O)c3ccccc3c2=O)c1 | 25.1%
Cc1cccc(Cn2c(O)c(N=NC(=S)Nc3ccccc3F)c3ccccc32)c1 | 5.5%
O=c1c2ccccc2nc(-c2ccc(Cl)c(Cl)c2)n1O | 91.4%
CCN1C(=O)/C(=C/c2ccc(C)s2)NC1=S | 65.6%
COCCN(C(=O)CSc1nnc(C)n1Cc1ccccc1)c1c(N)n(CC(C)C)c(=O)[nH]c1=O | 1.8%
CCOC(=O)/C(C)=N/NC(=O)c1ccc([N+](=O)[O-])cc1 | 40.5%
Cc1ccc(NC(=O)C(=O)NNC(=O)c2cccs2)cc1 | 83.8%
CCn1ncc(Cl)c1C(=O)NC(=S)Nc1ccccc1Br | 51.3%
O=C(O)c1cc(NN=C2c3ccccc3-c3ccccc32)ccc1Cl | 63.8%
O=C(NC(=S)Nc1ccccc1)c1csnn1 | 105%
CCOC(=O)N/N=C/C=C/c1ccccc1[N+](=O)[O-] | 28.8%
COc1ccc(-c2nc(=S)c3ccc4ccccc4c3[nH]2)cc1 | 74.5%
COc1ccccc1Nc1nnc(SCC(=O)Nc2nc(-c3ccc(F)cc3)cs2)s1 | 9.1%
O=C(C1CCN(S(=O)(=O)c2cc(Cl)ccc2Cl)CC1)N1CCOCC1 | 1.9%
CCSc1nc2c(sc3ccccc32)c(=O)n1C(C)C | 54.6%
CCOc1ccc(NC(=O)CS(=O)CC(=O)NC2CCCc3ccccc32)cc1 (centres undefined) | 8.3%

Structure (SMILES) | activity change vs negative control
COc1cc(OC)cc(C(=O)O/N=C(\N)c2cccc(C)c2)c1 | 4.9%
S=C(Nc1ccc(Cl)cc1)c1nc2ccccc2s1 | 22%
O=C1CC(O)(C(F)(F)F)Oc2c1ccc1ccccc21 (centres undefined) | 49.7%
O=C(NC(=S)Nc1ccccc1N1CCCC1)c1ccco1 | 39%
COc1ccc2c(c1)O[C@@H](c1cccc(C(F)(F)F)c1)[C@H](OC(=O)NCCc1ccc(OC)c(OC)c1)C2=O | 20.4%
Cc1ccccc1NC1=NC(=S)N(c2ccccc2)C12CCCCC2 | 39.1%
Cc1ccccc1C(=O)Nc1nc(=S)ss1 | 82.2%
Cc1ccc(C(=O)NNC(=S)NC(=O)c2ccccc2)cc1 | -4.5% (active)
Cc1ccc(C(=O)NC(=S)N(C)C2CCCCC2)cc1Br | 17.4%
COc1ccc(-n2c(O)c(/C=C3\C=Nc4ccccc43)c(=O)[nH]c2=O)cc1 | -8.7% (active)
Cc1cccc(NC(=S)NC(=O)c2ccco2)c1C | 77.7%
COc1cc(C2c3c(n[nH]c3C)C(=O)N2c2ccc(C)cc2)ccc1O (centres undefined) | -5% (active)
CC(=O)C1=C(O)C(=O)N(c2cccnc2)C1c1ccc(Cl)cc1 (centres undefined) | -2.8% (active)
O=C(CCC1CCCC1)NNC(=O)c1cccc(Cl)c1 | 39.5%
CCOc1ccc(-c2c(=O)n(O)c3ccccc3[n+]2[O-])cc1 | 83.3%
O=C1CCN(S(=O)(=O)c2ccc(Cl)cc2)CCN1 | -0.2% (active)
S=c1nc(C2CC2)[nH]c2ccccc12 | 58.2%
Cc1ccc(Nc2cc(C)nn2-c2nc(C)cc(=O)[nH]2)cc1 | 83.1%
Cc1cccc(/C=N/n2c(COc3ccccc3)n[nH]c2=S)c1 | 14.1%
C=CCN(c1ccc(C(=O)NC(C)C)cc1)S(C)(=O)=O | -2.3% (active)
CCN(CC)CCCNC(=O)c1cn(-c2cccc(OC)c2)c(=O)c2ccccc12 | -4% (active)
Cc1ccc(CNC(=O)C2=CCN(S(=O)(=O)c3ccc(C)cc3)CC2)cc1 | 6.4%

Structure (SMILES) | activity change vs negative control
O=C1NC(=S)S/C1=C\c1ccc2ccccc2c1 | 75.1%
Cc1ccc(NS(=O)(=O)c2cn(C)c(=O)n(C)c2=O)c(C)c1 | 14.1%
CCOC(=O)Cc1csc(NC(=S)NC(=O)c2ccccc2Br)n1 | 38.6%
COCC(=O)Nc1cc(C)cn(Cc2c(F)cccc2Cl)c1=O | -0.6% (active)
CC(=O)c1ccc(N2CCN(C(=O)Cc3ccccc3)CC2)c(F)c1 | -0.2% (active)
CC(NC(=S)NC1CCCCC1)c1ccccc1 (centres undefined) | 29.9%
COC(=O)C1=NN(C(=O)c2cccc(Br)c2)C(O)(c2ccc(Cl)cc2)C1 (centres undefined) | 158%
Cc1ccccc1OC(=O)n1c(=S)oc2cc(Cl)ccc21 | 33.4%
CCOC(=O)c1nnn(CC(=O)Nc2cccc(F)c2)c1C(=O)OCC | 14.1%
COc1cc(/C=C/C(=O)O)ccc1OS(=O)(=O)c1cc(C)ccc1C | 13.1%
O=C(NC(=S)NNC(=O)c1cccs1)c1ccc(Br)o1 | 18.8%
CC(=O)Nc1ccc(S(=O)(=O)N2CCC(NC(=O)c3ccccc3)CC2)cc1 | 9.4%
CCNC(=S)Nc1nc2c(cc1C(=O)OCC)CCCC2 | 29.4%
CC(C)C(=O)Nc1ccc(NC(=O)CCc2ccccc2)cn1 | -1.8% (active)
O=C(NN1C(=O)C2C(c3ccccc3)C=CC(c3ccccc3)C2C1=O)c1cccc(Br)c1 (centres undefined) | 10.8%
O=C(N/N=C/c1cc([N+](=O)[O-])ccc1O)c1ccc(COc2ccc3c(c2)CCC3)o1 | -19.7% (active)
S=c1[nH]nc(-c2cccs2)n1/N=C/c1c(Cl)cccc1Cl | 42.5%
Cc1cccc(NC(=S)NC(=O)c2ccc(Br)o2)c1 | 69.7%
Cc1ccc(/C=C/C(=O)c2ccccc(=O)c2O)c(C)c1 | 63.1%
Cc1ccc(C(=O)NC(=S)N(C)C2CCCCC2)cc1 | 27.3%

From PubChem BioAssay AID1946 (Johns Hopkins Ion Channel Center, 2009)
